A short description of test [1]: qHTS assay to identify small molecule agonists of the estrogen related receptor signaling pathway with the pleiotropic PPARgamma coactivator (PGC) (AID 1224823). The method in brief: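 PGC/ERR reporter cells were seeded, rested 6 h at 37 C/5% CO2, then exposed to compounds in DMSO by pin transfer for 18 h at 37 C. Luciferase activity was read as luminescence after One-Glo reagent and 30 min at room temperature.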

Test [2] can be described thus: qHTS assay to identify small molecule antagonists of the estrogen related receptor (ERR) signaling pathway from Tox21 library - cell viability counter screen (AID 1224834). Also: nearly all actives have a fitted effect of over 30% in size. Also: potency is read from the fitted curve at half-maximal effect. The method in brief:
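Fluorescence from CellTiter-Fluor gives the viability read-out, taken 30 min after reagent addition. Before that, ERR cells seeded 6 h earlier were incubated with compounds for 17.5 h at 37 C.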

Test [3] addresses Luciferin 4-monooxygenase (Photinus pyralis) (UniProt P08659). Description: qHTS assay to identify small molecule inhibitors of firefly luciferase (AID 1224835). Also: nearly all actives have a fitted effect of over 25% in size. The method in brief: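 Inhibition of purified Photinus luciferase is measured by luminescence. Substrate levels (D-luciferin, ATP) sit at their KM values. Each compound is tested in a concentration series.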
A short description of test [4]: qHTS assay to identify small molecule agonists of the constitutive androstane receptor (CAR) signaling pathway - cell viability counter screen (AID 1224836). Also: nearly all actives have a fitted effect of over 45% in size. Also: potency is read from the fitted curve at half-maximal effect. An outline of the steps:
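Double-stable HepG2 hepatoma cells (hCAR plus CYP2B6-2.2kb) are treated for 23 h at 37 C with test compounds in 15-point concentration series. PK11195 at 0.75 uM final is co-added. Cell viability is quantified by CellTiter-Fluor.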
A general note: In qHTS, concentration-response curves come from the screen itself.

In test [5] the target is Nuclear receptor subfamily 1 group I member 3 (Homo sapiens) (UniProt Q14994). Description: qHTS assay to identify small molecule antagonists of the constitutive androstane receptor (CAR) signaling pathway (AID 1224838).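 Also: HepG2 cells stably expressing hCAR with CYP2B6 luciferase reporter stimulated by CITCO; nearly all actives have a fitted effect of over 40% in size.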 An outline of the steps: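 HepG2-CYP2B6-hCAR cells; 4 h pre-incubation; cpd (15 conc) + CITCO 50 nM final; 24 h, 37 C/5% CO2; ONE-Glo, luminescence.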
Sequence of Nuclear receptor subfamily 1 group I member 3 (Homo sapiens) (Q14994 whole entry, looked up): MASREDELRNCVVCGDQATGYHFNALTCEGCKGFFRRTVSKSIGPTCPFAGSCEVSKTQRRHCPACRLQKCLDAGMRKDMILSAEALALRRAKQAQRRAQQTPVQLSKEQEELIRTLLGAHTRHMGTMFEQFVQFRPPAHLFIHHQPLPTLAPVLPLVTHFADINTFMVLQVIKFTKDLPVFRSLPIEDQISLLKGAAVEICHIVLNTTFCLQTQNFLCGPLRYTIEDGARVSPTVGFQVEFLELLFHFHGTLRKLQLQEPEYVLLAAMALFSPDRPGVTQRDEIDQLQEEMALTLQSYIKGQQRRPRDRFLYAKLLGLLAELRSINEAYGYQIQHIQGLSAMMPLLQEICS
Test [6] has the same target. Description: qHTS assay to identify small molecule agonists of the constitutive androstane receptor (CAR) signaling pathway (AID 1224839).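 Also: HepG2 cells stably carrying human CAR and a CYP2B6 luciferase reporter; nearly all actives have a fitted effect of over 15% in size.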 The method in brief:
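Readout: firefly luciferase luminescence via ONE-Glo. System: HepG2 double-stable for hCAR and CYP2B6-2.2kb. Conditions: 15-point compound titration, PK11195 at 0.75 uM final, 24 h incubation.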

A short description of test [7]: qHTS assay to identify small molecule antagonists of the estrogen related receptor signaling pathway with the pleiotropic PPARgamma coactivator (PGC) from Tox21 10K library - cell viability counter screen (AID 1224840; active = well fitted cell-killing curve with a large enough effect in the repeat runs, not every such curve was filed as active; also: nearly all actives have a fitted effect of over 40% in size; also: potency is read from the fitted curve at half-maximal effect). The method in brief: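 PGC/ERR cells, 2,000/well; 6 h pre-incubation 37 C/5% CO2; cpd in DMSO via pin tool; 17.5 h 37 C; CellTiter-Fluor, 30 min; fluorescence.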

The nature of test [8]: qHTS assay to identify small molecule antagonists of the estrogen related receptor signaling pathway with the pleiotropic PPARgamma coactivator (PGC) from Tox21 10K library (AID 1224841; call rule not given here; also: actives are mostly falling curves and most rising ones were filed inactive; nearly all actives have a fitted effect of over 50% in size). The method in brief:
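PGC/ERR cell line, 2,000 cells/well; 6 h pre-incubation 37 C/5% CO2; compounds (DMSO) pinned in; 18 h, 37 C; One-Glo, 30 min RT; luminescence.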

Test [9] in a line: qHTS assay to identify small molecule agonists of the estrogen related receptor signaling pathway with the pleiotropic PPARgamma coactivator (PGC) from Tox21 10K library (AID 1224842). Also: nearly all actives have a fitted effect of over 15% in size. An outline of the steps: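 Luminescence from One-Glo (30 min, room temperature) measured after PGC/ERR cells had 18 h at 37 C with pinned compound (23 nL in DMSO). Cells had been seeded at 2,000 per well and pre-incubated 6 h.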

In test [10] the target is Thyrotropin receptor (Homo sapiens) (UniProt P16473). Nature of the test: qHTS assay to identify small molecule agonists of the thyroid stimulating hormone receptor (TSHR) signaling pathway (AID 1224843; calls by dose curve; also: nearly all actives have a fitted effect of over 45% in size). An outline of the steps: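 HEK293 cells stably bearing the thyrotropin receptor were plated at 800 cells/well and challenged with compound (30 min, RT). Accumulated cAMP was quantified via cAMP-d2 competing for cryptate-tagged antibody.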
Sequence of Thyrotropin receptor (Homo sapiens) (P16473 whole entry, looked up): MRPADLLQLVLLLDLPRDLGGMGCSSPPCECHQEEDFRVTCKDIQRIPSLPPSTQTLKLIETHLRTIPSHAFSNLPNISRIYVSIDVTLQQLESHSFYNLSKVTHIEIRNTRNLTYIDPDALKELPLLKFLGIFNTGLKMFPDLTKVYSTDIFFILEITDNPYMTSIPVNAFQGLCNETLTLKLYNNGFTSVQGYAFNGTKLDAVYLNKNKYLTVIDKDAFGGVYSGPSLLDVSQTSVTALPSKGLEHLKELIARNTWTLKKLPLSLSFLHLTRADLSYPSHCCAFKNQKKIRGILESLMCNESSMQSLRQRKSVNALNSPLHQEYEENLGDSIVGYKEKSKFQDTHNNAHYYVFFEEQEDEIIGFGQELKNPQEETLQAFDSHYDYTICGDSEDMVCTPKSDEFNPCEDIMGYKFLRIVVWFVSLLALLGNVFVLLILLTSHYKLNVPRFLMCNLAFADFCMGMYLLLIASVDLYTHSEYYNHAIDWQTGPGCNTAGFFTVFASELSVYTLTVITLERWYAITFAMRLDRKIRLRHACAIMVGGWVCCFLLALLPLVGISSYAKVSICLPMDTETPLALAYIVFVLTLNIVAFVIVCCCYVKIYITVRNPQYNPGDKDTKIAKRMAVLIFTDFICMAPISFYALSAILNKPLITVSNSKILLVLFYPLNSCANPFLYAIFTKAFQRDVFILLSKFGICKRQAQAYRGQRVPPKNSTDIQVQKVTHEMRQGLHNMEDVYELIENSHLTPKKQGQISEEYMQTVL

The nature of test [11]: qHTS assay to identify small molecule agonists of the hypoxia (HIF-1) signaling pathway - cell viability counter screen (AID 1224844; calls by dose curve; also: nearly all actives have a fitted effect of over 50% in size; also: potency is read from the fitted curve at half-maximal effect). An outline of the steps:
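ME-180 HRE-bla cells, 2,000/well, 0.5% dialyzed FBS; 5 hr settle, 17 hr compound at 37C/5% CO2; CCF4-AM reporter read first, then CellTiter-Glo luminescence after 30 min RT.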

Test [12] is described as follows: qHTS assay to identify small molecule agonists of H2AX (AID 1224845; active = well fitted activation curve with a large enough effect in the signal ratio in the repeat runs, not every such curve was filed as active; the % refers to the signal ratio). The method in brief: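 Phospho-H2AX Ser139 measured by HTRF (ex 320 nm; em 665 and 620 nm) after 24 hr antibody incubation. Compounds, 15 concentrations, 0.76% DMSO, were applied to CHO-K1 cells for 3hr at 37C before lysis.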
Test [13] is described as follows: qHTS assay to identify small molecule agonists of the hypoxia (HIF-1) signaling pathway (AID 1224846; active = well fitted activation curve with a large enough effect in the signal ratio in the repeat runs, not every such curve was filed as active; the % refers to the signal ratio). The method in brief:
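Cell line: CellSensor HRE-bla ME-180; 2,000 cells/well; 0.5% dialyzed FBS; 5 h preincubation; DMSO compound pin transfer; 17 h, 37C, 5% CO2; CCF4-AM added; bla FRET signal scored for activation.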

The nature of test [14]: qHTS assay to identify small molecule agonists of H2AX - cell viability counter screen (AID 1224847; calls by dose curve; also: nearly all actives have a fitted effect of over 30% in size; also: potency is read from the fitted curve at half-maximal effect). The method in brief:
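For this counter screen, overnight-attached CHO-K1 cells received test compounds (15 concentrations, 0.76% DMSO final); 3 hr later at 37C, CellTiter-Glo reagent was added and luminescence recorded after 30 min at room temperature.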

A short description of test [15]: qHTS assay to identify small molecule antagonists of the estrogen related receptor (ERR) signaling pathway from Tox21 library (AID 1224848). Also: nearly all actives have a fitted effect of over 50% in size. Also: potency is read from the fitted curve at half-maximal effect. An outline of the steps:
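Reading was by luminescence 30 min after ONE-Glo addition. Before that, ERR cells at 2,000 per well had rested 6 h at 37 C/5% CO2 and then received pin-tooled compounds in DMSO for 18 h at 37 C.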

Test [16] in a line: qHTS assay to identify small molecule agonists of the estrogen related receptor (ERR) signaling pathway from Tox21 library (AID 1224849; calls by dose curve; also: nearly all actives have a fitted effect of over 15% in size). As to conditions: ERR reporter cell line, ONE-Glo luciferase, 18 h. An outline of the steps:
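ERR cells, 6 h pre-incubation 37 C/5% CO2; cpd in DMSO pinned; 18 h 37 C; ONE-Glo added, 30 min RT; luminescence read. Agonist mode, qHTS.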

Test [17] is described as follows: qHTS RealTime-Glo MT Cell Viability Assay in HepG2 cells - 24 hour (AID 1224867). Also: nearly all actives have a fitted effect of over 50% in size. Also: potency is read from the fitted curve at half-maximal effect. The method in brief:
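HepG2 cells were seeded at 600 cells/well together with NanoLuc luciferase and a cell-permeant prosubstrate, preincubated 5 h at 37 C/5% CO2, then pin-dosed with compounds in DMSO. Nonlytic luminescence from viable cells was read at each time point.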

Test [18] is described as follows: A CellTox Green Cytotoxicity Assay to monitor cytotoxicity in HEK293 cells - 0 hour (AID 1224869). Also: nearly all actives have a fitted effect of over 50% in size. The method in brief: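 Nonlytic real-time cytotoxicity: HEK293 + CellTox Green reagent plated, 5 h preincubation, pintool compound addition (23 nL in DMSO), 37 C for 40 h, fluorescence measured at successive time points.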
Test [19] in a line: qHTS assay to identify small molecule antagonists of the constitutive androstane receptor (CAR) signaling pathway - cell viability counter screen (AID 1224837). Also: nearly all actives have a fitted effect of over 45% in size. Also: potency is read from the fitted curve at half-maximal effect. An outline of the steps:
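HepG2-CYP2B6-hCAR cells, 2500/well, 4 hr pre-incubation; compound titration, 15 conc.; CITCO 50 nM final; 23 hr, 37 C/5% CO2; CellTiter-Fluor, fluorescence intensity.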

Test [20] can be described thus: qHTS RealTime-Glo MT Cell Viability Assay in HEK293 cells - 32 hour (AID 1224868). Also: nearly all actives have a fitted effect of over 50% in size. Also: potency is read from the fitted curve at half-maximal effect. An outline of the steps:
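HEK293 cells were seeded at 600 cells/well together with NanoLuc luciferase and cell-permeant prosubstrate, preincubated 5 h at 37 C/5% CO2, then given compound in DMSO by pintool. Luminescence from viable-cell prosubstrate reduction was read repeatedly over 40 h.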

Setting [21] is: at 92.4 µM (top of the series) unless noted.

Drawing on PubChem BioAssay (Tox21), this text covers outcome, Potency and activity change, positive = activation for five compounds.

“And” between values parts separate entries of the source, which are not always exact repeats. Identical values can stand only once. Records with an inconclusive call do not appear. More than one record can exist for a structure, and the calls need not agree. The source made the active and inactive calls. Unless noted, calls follow the shape of the dose curve; as a rule, active = well fitted curve in the direction sought with a large enough effect in the repeat runs; inconclusive = weak or mixed curves; inactive = no such curve, though single readings can be large; an effect the other way counts as inactive or inconclusive.
% is scaled to controls: 0 for no effect and ±100 for the full control effect.

Sequence of Luciferin 4-monooxygenase (Photinus pyralis) (P08659 whole entry, looked up): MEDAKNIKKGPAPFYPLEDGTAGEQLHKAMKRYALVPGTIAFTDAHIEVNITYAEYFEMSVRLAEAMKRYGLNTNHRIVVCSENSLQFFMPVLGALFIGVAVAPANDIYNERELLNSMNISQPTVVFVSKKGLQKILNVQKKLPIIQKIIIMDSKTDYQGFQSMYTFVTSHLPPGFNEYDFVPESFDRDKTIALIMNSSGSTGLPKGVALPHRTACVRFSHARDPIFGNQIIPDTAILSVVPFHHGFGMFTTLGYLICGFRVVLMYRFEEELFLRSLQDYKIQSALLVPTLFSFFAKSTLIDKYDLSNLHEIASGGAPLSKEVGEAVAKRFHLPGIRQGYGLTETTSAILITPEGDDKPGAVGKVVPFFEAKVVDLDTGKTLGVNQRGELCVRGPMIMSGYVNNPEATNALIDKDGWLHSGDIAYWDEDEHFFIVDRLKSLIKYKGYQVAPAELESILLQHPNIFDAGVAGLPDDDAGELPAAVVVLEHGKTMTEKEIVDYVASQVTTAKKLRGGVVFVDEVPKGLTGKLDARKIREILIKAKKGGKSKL

Take `C[C@H](NC(CCc1ccccc1)C(=O)O)C(=O)N1CCC[C@H]1C(=O)O` (stereo partly drawn): the compound was called inactive in [1], in test [9], in [12] and in [13]. Besides, the Potency entry in [2], in test [3], in [4], in test [5], in [6] and in test [7] was “inactive” each time. The Potency result in test [8], in [10], in test [11], in test [14], in [17] and in test [18] was “inactive” in each case. Further, the Potency in test [15] is 5.96 µM (active). The activity change, positive = activation in test [16] (setting [21]) is -0.914% [at 42.5 µM] (inactive).
In the case of `CC(C[N+](C)(C)C)OC(N)=O` (stereo not drawn), the outcome in [1], in test [9] and in [12] was inactive. Moreover, the Potency result in [2], in [3], in [4], in [19], in [5] and in test [6] was “inactive” throughout. The Potency entry in test [7], in test [8], in test [11], in [14], in test [17] and in test [20] was “inactive” each time. In addition, in test [18], the Potency result is “inactive”. Further, in test [16] (setting [21]), the activity change, positive = activation is 3.25% [at 42.5 µM] (inactive).
As for `CC(C)=CCCC(C)CC(=O)O` (stereo not drawn), the Potency result in test [2], in test [3], in test [4], in test [19], in [5] and in test [6] was “inactive” each time. Besides, the Potency entry in test [7], in test [8], in [10], in test [11], in [14] and in [15] was “inactive” in each case. Further, the Potency entry in [17], in test [20] and in test [18] was “inactive” in each case. In addition, the call in test [9], in test [12] and in test [13] was inactive. In addition, the activity change, positive = activation in [16] (setting [21]) was 3.83% (inactive).
In the case of `C[C@H]1C[C@@H](O)CC(C)(C)C1`, the Potency result in test [2], in test [3], in test [4], in test [19], in [5] and in test [6] was “inactive” throughout. Moreover, the Potency entry in test [7], in test [8], in test [10], in test [11], in test [14] and in test [15] was “inactive” throughout. The Potency result in [17] and in [20] was “inactive” in each case. Moreover, the outcome in [9], in test [12] and in test [13] was inactive. Besides, the activity change, positive = activation in test [16] (setting [21]) is 0.742% (inactive).
Regarding `CN(C)CCCN1c2ccccc2CCc2ccc(Cl)cc21`, the call in test [1] and in [9] was inactive. Further, the Potency was 54.5 µM (active) and 23.7 µM (active) in test [2]; 48.6 µM (active) and 29.8 µM (active) in test [4]; 48.6 µM (active) in [19]; 54.5 µM (active) and inactive in test [7]; 49 µM (active) in test [11]; 113 µM (active) in test [14]. Moreover, the Potency in [15] is 68.6 µM (active); in test [17], 49 µM (active) and 23.9 µM (active); in test [20], 34.7 µM (active) and 21.3 µM (active). In addition, the Potency result in test [6], in test [10] and in test [18] was “inactive” in each case. The activity change, positive = activation in test [16] (at 42.5 µM (top of the series)) was -18.5% (inactive); in test [16] (at 92.4 µM (top of the series)), -78.1% (inactive).
